Data as given in PubChem BioAssay AID1159580 (chemical genetic matrix, 2015).
In all, about 5,500 compounds went through this assay and about 2,000 (36%) were called active. Roughly 18% stayed inconclusive and do not appear here. This is one part of the list. Values without a mark were called inactive. No stated cut-off is given here; in the data, active means normalized growth mostly below about 0.91 (no sharp cut-off); inconclusive means no clear call, values can overlap the other calls; inactive means mostly above about 0.92.

Experiment: chemical genetic growth profiling, strain panel (AID 1159580);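 further: tested at 20 µM; growth read once vehicle control cultures reached saturation at 30 °C; 1 = growth at the plate median or of vehicle wells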
Conditions: growth OD

## COc1ccc(-c2cc(=O)c3c(OC(C)=O)cc(OC(C)=O)cc3o2)cc1
S. cerevisiae deletion strains, locus YJR066W, strain TOR1, stronger effect = lower value
  normalized growth: 0.922
S. cerevisiae deletion strains, locus YJR075W, strain HOC1, stronger effect = lower value
  normalized growth: 0.946
S. cerevisiae deletion strains, locus YKL009W, strain mrt4, stronger effect = lower value
  normalized growth: 0.994
S. cerevisiae deletion strains, locus YKL068W, stronger effect = lower value
  normalized growth: 0.972
S. cerevisiae deletion strains, locus YKL085W, strain MDH1 (second series), stronger effect = lower value
  normalized growth: 0.968
S. cerevisiae deletion strains, locus YKL085W, strain MDH1, stronger effect = lower value
  normalized growth: 0.968
S. cerevisiae deletion strains, locus YKL160W, strain elf1, stronger effect = lower value
  normalized growth: 0.974
S. cerevisiae deletion strains, locus YKL190W, strain CNB1, stronger effect = lower value
  normalized growth: 0.967
S. cerevisiae deletion strains, locus YKR001C, strain vps1, stronger effect = lower value
  normalized growth: 0.941
S. cerevisiae deletion strains, locus YKR026C, strain gcn3, stronger effect = lower value
  normalized growth: 0.985
S. cerevisiae deletion strains, locus YKR091W, strain srl3, stronger effect = lower value
  normalized growth: 0.999
S. cerevisiae deletion strains, locus YLL001W, strain dnm1, stronger effect = lower value
  normalized growth: 0.937
S. cerevisiae deletion strains, locus YLL026W, stronger effect = lower value
  normalized growth: 0.985
S. cerevisiae deletion strains, locus YLL041C, strain sdh2, stronger effect = lower value
  normalized growth: 0.992
S. cerevisiae deletion strains, locus YLR027C, strain aat2, stronger effect = lower value
  normalized growth: 0.984
S. cerevisiae deletion strains, locus YLR039C, strain RIC1, stronger effect = lower value
  normalized growth: 0.824
S. cerevisiae deletion strains, locus YLR058C, strain SHM2, stronger effect = lower value
  normalized growth: 0.957
S. cerevisiae deletion strains, locus YLR102C, strain apc9, stronger effect = lower value
  normalized growth: 0.959
S. cerevisiae deletion strains, locus YLR113W, strain HOG1, stronger effect = lower value
  normalized growth: 0.805 (active)
S. cerevisiae deletion strains, locus YLR221C, strain rsa3, stronger effect = lower value
  normalized growth: 0.973
S. cerevisiae deletion strains, locus YLR258W, strain gsy2, stronger effect = lower value
  normalized growth: 0.971
S. cerevisiae deletion strains, locus YLR262C, strain YPT6 (second series), stronger effect = lower value
  normalized growth: 0.914
S. cerevisiae deletion strains, locus YLR262C, strain YPT6, stronger effect = lower value
  normalized growth: 0.807
S. cerevisiae deletion strains, locus YLR268W, strain sec22, stronger effect = lower value
  normalized growth: 0.964
S. cerevisiae deletion strains, locus YLR320W, strain mms22, stronger effect = lower value
  normalized growth: 0.965
S. cerevisiae deletion strains, locus YLR330W, strain CHS5, stronger effect = lower value
  normalized growth: 0.929
S. cerevisiae deletion strains, locus YLR342W, strain FKS1 (second series), stronger effect = lower value
  normalized growth: 1.01
S. cerevisiae deletion strains, locus YLR342W, strain FKS1, stronger effect = lower value
  normalized growth: 1
S. cerevisiae deletion strains, locus YLR357W, strain rsc2, stronger effect = lower value
  normalized growth: 0.894
S. cerevisiae deletion strains, locus YLR370C, strain arc18, stronger effect = lower value
  normalized growth: 0.992
S. cerevisiae deletion strains, locus YLR371W, strain rom2, stronger effect = lower value
  normalized growth: 0.952
S. cerevisiae deletion strains, locus YLR384C, strain iki3, stronger effect = lower value
  normalized growth: 0.981
S. cerevisiae deletion strains, locus YLR418C, strain cdc73, stronger effect = lower value
  normalized growth: 0.685 (active)
S. cerevisiae deletion strains, locus YML016C, strain PPZ1, stronger effect = lower value
  normalized growth: 0.924
S. cerevisiae deletion strains, locus YML032C, strain rad52, stronger effect = lower value
  normalized growth: 0.964
S. cerevisiae deletion strains, locus YML120C, strain ndi1, stronger effect = lower value
  normalized growth: 0.973
S. cerevisiae deletion strains, locus YML124C, strain tub3, stronger effect = lower value
  normalized growth: 0.958
S. cerevisiae deletion strains, locus YMR058W, strain fet3, stronger effect = lower value
  normalized growth: 0.983
S. cerevisiae deletion strains, locus YMR078C, strain ctf18, stronger effect = lower value
  normalized growth: 0.963
S. cerevisiae deletion strains, locus YMR125W, strain sto1, stronger effect = lower value
  normalized growth: 0.965
S. cerevisiae deletion strains, locus YMR129W, stronger effect = lower value
  normalized growth: 0.981
S. cerevisiae deletion strains, locus YMR205C, strain PFK2, stronger effect = lower value
  normalized growth: 0.976
S. cerevisiae deletion strains, locus YMR223W, strain ubp8, stronger effect = lower value
  normalized growth: 0.946
S. cerevisiae deletion strains, locus YMR231W, strain pep5, stronger effect = lower value
  normalized growth: 0.994
S. cerevisiae deletion strains, locus YMR307W, strain GAS1, stronger effect = lower value
  normalized growth: 0.913
S. cerevisiae deletion strains, locus YNL067W, strain RPL9B, stronger effect = lower value
  normalized growth: 0.945
S. cerevisiae deletion strains, locus YNL071W, strain lat1, stronger effect = lower value
  normalized growth: 0.893 (active)
S. cerevisiae deletion strains, locus YNL183C, strain NPR1, stronger effect = lower value
  normalized growth: 0.84
S. cerevisiae deletion strains, locus YNL209W, strain ssb2, stronger effect = lower value
  normalized growth: 0.996
S. cerevisiae deletion strains, locus YNL233W, strain BNI4, stronger effect = lower value
  normalized growth: 0.89
S. cerevisiae deletion strains, locus YNL248C, strain rpa49, stronger effect = lower value
  normalized growth: 0.955
S. cerevisiae deletion strains, locus YNL250W, strain rad50, stronger effect = lower value
  normalized growth: 0.958
S. cerevisiae deletion strains, locus YNL271C, strain bni1, stronger effect = lower value
  normalized growth: 0.986
S. cerevisiae deletion strains, locus YNL298W, strain CLA4, stronger effect = lower value
  normalized growth: 0.968
S. cerevisiae deletion strains, locus YNL307C, strain MCK1, stronger effect = lower value
  normalized growth: 0.878 (active)
S. cerevisiae deletion strains, locus YNL322C, strain KRE1 (second series), stronger effect = lower value
  normalized growth: 0.952
S. cerevisiae deletion strains, locus YNR049C, strain mso1, stronger effect = lower value
  normalized growth: 0.992
S. cerevisiae deletion strains, locus YNR052C, strain pop2, stronger effect = lower value
  normalized growth: 0.949
S. cerevisiae deletion strains, locus YOL006C, strain TOP1, stronger effect = lower value
  normalized growth: 0.97
S. cerevisiae deletion strains, locus YOL012C, strain htz1
  normalized growth: 0.936
S. cerevisiae deletion strains, locus YOL147C, strain pex11, stronger effect = lower value
  normalized growth: 0.945
S. cerevisiae deletion strains, locus YOR001W, strain rrp6, stronger effect = lower value
  normalized growth: 0.967
S. cerevisiae deletion strains, locus YOR061W, strain CKA2, stronger effect = lower value
  normalized growth: 1
S. cerevisiae deletion strains, locus YOR069W, strain VPS5, stronger effect = lower value
  normalized growth: 0.959
S. cerevisiae deletion strains, locus YOR070C, strain gyp1, stronger effect = lower value
  normalized growth: 0.999
S. cerevisiae deletion strains, locus YOR080W, strain dia2, stronger effect = lower value
  normalized growth: 0.989
S. cerevisiae deletion strains, locus YOR083W, strain WHI5, stronger effect = lower value
  normalized growth: 0.984
S. cerevisiae deletion strains, locus YOR106W, strain vam3, stronger effect = lower value
  normalized growth: 0.988
S. cerevisiae deletion strains, locus YOR136W, strain idh2, stronger effect = lower value
  normalized growth: 0.978
S. cerevisiae deletion strains, locus YOR144C, strain elg1, stronger effect = lower value
  normalized growth: 0.961
S. cerevisiae deletion strains, locus YOR184W, strain ser1, stronger effect = lower value
  normalized growth: 0.982
S. cerevisiae deletion strains, locus YOR231W, strain MKK1, stronger effect = lower value
  normalized growth: 0.876
S. cerevisiae deletion strains, locus YOR265W, strain rbl2, stronger effect = lower value
  normalized growth: 0.99
S. cerevisiae deletion strains, locus YOR270C, strain vph1, stronger effect = lower value
  normalized growth: 0.889
S. cerevisiae deletion strains, locus YOR290C, strain snf2, stronger effect = lower value
  normalized growth: 0.949
S. cerevisiae deletion strains, locus YOR316C, strain cot1, stronger effect = lower value
  normalized growth: 0.942
S. cerevisiae deletion strains, locus YPL051W, strain arl3, stronger effect = lower value
  normalized growth: 0.954
S. cerevisiae deletion strains, locus YPL055C, strain LGE1, stronger effect = lower value
  normalized growth: 0.906
S. cerevisiae deletion strains, locus YPL078C, strain atp4, stronger effect = lower value
  normalized growth: 0.967
S. cerevisiae deletion strains, locus YPL106C, strain sse1, stronger effect = lower value
  normalized growth: 0.922
S. cerevisiae deletion strains, locus YPL240C, strain hsp82, stronger effect = lower value
  normalized growth: 0.987
S. cerevisiae deletion strains, locus YPL241C, strain CIN2, stronger effect = lower value
  normalized growth: 0.973
S. cerevisiae deletion strains, locus YPL256C, strain CLN2, stronger effect = lower value
  normalized growth: 0.756 (active)
S. cerevisiae deletion strains, locus YPR119W, strain clb2, stronger effect = lower value
  normalized growth: 0.958
S. cerevisiae deletion strains, locus YPR141C, strain kar3, stronger effect = lower value
  normalized growth: 0.953
S. cerevisiae deletion strains, locus YPR163C, strain tif3, stronger effect = lower value
  normalized growth: 0.981
S. cerevisiae deletion strains, locus YPR167C, strain met16, stronger effect = lower value
  normalized growth: 0.946
S. cerevisiae deletion strains, strain wtn01, stronger effect = lower value
  normalized growth: 0.987
S. cerevisiae strains, strain wild type, stronger effect = lower value
  normalized growth: 0.971
